# Measurements from PubChem BioAssay (NCI).
# Values joined by “and” are separate entries in the source; they are usually repeats but may differ in a detail not shown here. Equal entries are not always repeated. This is part of a sample that, as a whole, favours compounds with a hit. Of some 83,000 tested, about 20% had one in any assay.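 Percent growth is the endpoint: 0 to 100 indicates growth inhibition (40 means 60% inhibition), 0 means no net growth, and negative values indicate cell death.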 Active and inactive are the calls of the source. How the source made its calls: active means growth percent below 10; inactive means the rest.
# Columns and labels:
# Assay in all cases: NCI-60 one-dose screen, 48 h (100 = growth as untreated, 0 = no growth, -100 = all killed)
# EKVX NSCLC = conditions: 10 µM
# SN12C renal = conditions: 10 µM
# TK-10 renal = test system: TK-10 renal
# ACHN renal = conditions: 10 µM
# CAKI-1 renal = conditions: 10 µM
# HL-60(TB) leukemia = conditions: 10 µM
# CCRF-CEM leukemia = conditions: 10 µM
# UO-31 renal = conditions: 10 µM
# SK-MEL-2 melanoma = conditions: 10 µM
# A498 renal = conditions: 10 µM
smiles,measurement,setting,value
Cc1cc(C(C)(C)c2ccc(O)c(C)c2)ccc1O,growth,EKVX NSCLC,85.2% (inactive)
same,growth,SN12C renal,89.9% (inactive)
same,growth,TK-10 renal; 10 µM unless noted,98.9% (inactive)
same,growth,ACHN renal,88.7% (inactive)
same,growth,CAKI-1 renal,84.7% (inactive)
same,growth,HL-60(TB) leukemia,71.4% (inactive)
same,growth,CCRF-CEM leukemia,127% (inactive)
NNc1ccccc1,growth,EKVX NSCLC,89.6% (inactive)
same,growth,SN12C renal,97.3% (inactive)
same,growth,ACHN renal,64.5% (inactive)
same,growth,CAKI-1 renal,65.4% (inactive)
same,growth,CCRF-CEM leukemia,42.7% (inactive)
COc1cc(/C=C/[N+](=O)[O-])cc(Br)c1OC,growth,EKVX NSCLC,103% (inactive)
same,growth,SN12C renal,28.7% (inactive)
same,growth,UO-31 renal,-1.36% (active)
same,growth,TK-10 renal; 10 µM unless noted,-38.1% (active)
same,growth,ACHN renal,60.7% (inactive)
same,growth,CAKI-1 renal,61.3% (inactive)
same,growth,CCRF-CEM leukemia,6.59% (active)
COC12c3c(C)cc(O)c4c(=O)occ(c34)C(=O)C1C13COC(=O)c4c(O)cc(C)c(c41)C(=O)C2C3OC(C)=O (centres undefined),growth,SK-MEL-2 melanoma,81.5% (inactive)
same,growth,SN12C renal,102% (inactive)
same,growth,TK-10 renal; 10 µM unless noted,110% (inactive)
same,growth,ACHN renal,100% (inactive)
same,growth,CAKI-1 renal,156% (inactive)
same,growth,CCRF-CEM leukemia,96.2% (inactive)
CC1CCC2(OC1)OC1C(O)C3C4CCC5CC(OC6OC(CO)C(OC7OC(CO)C(O)C(OC8OCC(O)C(O)C8O)C7OC7OC(CO)C(O)C(OC8OC(CO)C(O)C(O)C8O)C7O)C(O)C6O)C(O)CC5(C)C4CCC3(C)C1C2C (centres undefined),growth,SK-MEL-2 melanoma,8.3% (active)
same,growth,EKVX NSCLC,-17.2% (active)
same,growth,SN12C renal,-26.9% (active)
same,growth,ACHN renal,1.57% (active)
same,growth,CAKI-1 renal,-63% (active)
same,growth,CCRF-CEM leukemia,-15.7% (active)
O=C(CBr)Nc1ccc(Cl)cc1,growth,SK-MEL-2 melanoma,103% (inactive)
same,growth,SN12C renal,85.5% (inactive)
same,growth,UO-31 renal,90.1% (inactive)
same,growth,ACHN renal,64% (inactive)
same,growth,CAKI-1 renal,22% (inactive)
same,growth,CCRF-CEM leukemia,-28.3% (active)
Oc1c(Cl)cc(Cl)c2ccccc12.[Cu+2],growth,SK-MEL-2 melanoma,86.1% (inactive)
same,growth,SN12C renal,99% (inactive)
same,growth,TK-10 renal; 10 µM unless noted,119% (inactive)
same,growth,ACHN renal,91.9% (inactive)
same,growth,CAKI-1 renal,96.4% (inactive)
same,growth,A498 renal,106% (inactive)
same,growth,CCRF-CEM leukemia,48.5% (inactive)
CCOP(=O)(OCC)C(O)c1ccccc1Cl (centres undefined),growth,SK-MEL-2 melanoma,93% (inactive)
same,growth,SN12C renal,106% (inactive)
same,growth,ACHN renal,96.8% (inactive)
same,growth,CAKI-1 renal,101% (inactive)
same,growth,A498 renal,103% (inactive)
same,growth,HL-60(TB) leukemia,106% (inactive)
same,growth,CCRF-CEM leukemia,93.9% (inactive)
NC(=O)c1cc([N+](=O)[O-])c(Cl)c([N+](=O)[O-])c1Cl,growth,SK-MEL-2 melanoma,-14.5% (active)
same,growth,EKVX NSCLC,35.8% (inactive)
same,growth,SN12C renal,18.8% (inactive)
same,growth,ACHN renal,-89.7% (active)
same,growth,CCRF-CEM leukemia,-23.5% (active)
CC(Cc1ccc2c(c1)OCO2)NN (centres undefined),growth,SK-MEL-2 melanoma,101% (inactive)
same,growth,EKVX NSCLC,84.2% (inactive)
same,growth,SN12C renal,102% (inactive)
same,growth,ACHN renal,98.7% (inactive)
same,growth,CCRF-CEM leukemia,84.1% (inactive)
COc1ccc2c(ccc3oc([N+](=O)[O-])cc32)c1,growth,SN12C renal,6.57% (active)
same,growth,ACHN renal,2.78% (active)
same,growth,CAKI-1 renal,5.89% (active)
same,growth,A498 renal,-76.1% (active)
same,growth,CCRF-CEM leukemia,4.13% (active)
Cc1ccc(C(=O)C2C(c3ccccc3)N2C2CCCCC2)cc1 (centres undefined),growth,SK-MEL-2 melanoma,101% (inactive) and 98.3% (inactive)
same,growth,SN12C renal,107% (inactive) and 100% (inactive)
same,growth,UO-31 renal,92.8% (inactive) and 73.4% (inactive)
same,growth,TK-10 renal; 10 µM unless noted,137% (inactive) and 108% (inactive)
same,growth,ACHN renal,113% (inactive) and 97.9% (inactive)
same,growth,CAKI-1 renal,107% (inactive) and 94.3% (inactive)
same,growth,A498 renal,105% (inactive) and 89% (inactive)
same,growth,HL-60(TB) leukemia,98.3% (inactive) and 94.8% (inactive)
same,growth,CCRF-CEM leukemia,94.2% (inactive) and 96% (inactive)
COc1cc2c(c(OC)c1OC)-c1ccc(O)c(=O)cc1[C@@H](NC(C)=O)CC2,growth,SK-MEL-2 melanoma,47.9% (inactive)
same,growth,SN12C renal,60% (inactive)
same,growth,TK-10 renal; 10 µM,64.4% (inactive)
same,growth,TK-10 renal; 100 µM,12.6% (inactive)
same,growth,ACHN renal,61.2% (inactive)
same,growth,CAKI-1 renal,26.6% (inactive)
same,growth,A498 renal,63.7% (inactive)
same,growth,CCRF-CEM leukemia,16.2% (inactive)
N#CCc1ccccc1,growth,SK-MEL-2 melanoma,99.9% (inactive)
same,growth,SN12C renal,99.6% (inactive)
same,growth,UO-31 renal,93% (inactive)
same,growth,TK-10 renal; 10 µM unless noted,108% (inactive)
same,growth,ACHN renal,108% (inactive)
same,growth,CAKI-1 renal,104% (inactive)
same,growth,HL-60(TB) leukemia,105% (inactive)
same,growth,CCRF-CEM leukemia,97.3% (inactive)
COc1cc2c3cc1Oc1c(OC)c(OC)cc4c1C(Cc1ccc(cc1)Oc1cc(ccc1O)CC3N(C)CC2)N(C)CC4 (centres undefined),growth,TK-10 renal; 10 µM unless noted,48% [100 µM] (inactive) and -100% [100 µM] (active)
CC(=O)c1ccccc1O,growth,HL-60(TB) leukemia,85.9% (inactive) and 82.5% (inactive) and 101% (inactive)
CCOC(=O)c1[nH]cnc1/N=N/N(C)N,growth,TK-10 renal; 10 µM unless noted,99.8% [100 µM] (inactive) and -100% [100 µM] (active)
COc1cc(/C=C\[N+](=O)[O-])ccc1O,growth,SK-MEL-2 melanoma,87.7% (inactive) and 93.5% (inactive)
same,growth,EKVX NSCLC,108% (inactive) and 91.7% (inactive)
same,growth,SN12C renal,67.3% (inactive) and 94.1% (inactive)
same,growth,ACHN renal,13.4% (inactive) and 82.9% (inactive)
same,growth,CAKI-1 renal,74.4% (inactive)
same,growth,CCRF-CEM leukemia,6.86% (active) and 70.4% (inactive)
O=[P+](O)c1ccccc1,growth,SK-MEL-2 melanoma,109% (inactive)
same,growth,EKVX NSCLC,115% (inactive)
same,growth,SN12C renal,104% (inactive)
same,growth,ACHN renal,102% (inactive)
same,growth,CAKI-1 renal,103% (inactive)
same,growth,CCRF-CEM leukemia,79.9% (inactive)
C[C@H]1CC[C@@]2(NC1)O[C@H]1C[C@H]3[C@@H]4CC[C@H]5C[C@@H](O)CC[C@]5(C)[C@H]4CC[C@]3(C)[C@H]1[C@@H]2C,growth,TK-10 renal; 10 µM unless noted,25.1% [100 µM] (inactive) and -60.4% [100 µM] (active)
COc1cc([N+](=O)[O-])c2ncccc2c1[N+](=O)[O-],growth,EKVX NSCLC,102% (inactive)
same,growth,SN12C renal,71.4% (inactive)
same,growth,UO-31 renal,41% (inactive)
same,growth,TK-10 renal; 10 µM unless noted,27.1% (inactive)
same,growth,ACHN renal,56.1% (inactive)
same,growth,CAKI-1 renal,24.8% (inactive)
same,growth,A498 renal,122% (inactive)
same,growth,CCRF-CEM leukemia,22.9% (inactive)
COC1CC2C=C(C)/C=C/C=C/C(=O)NC(c3ccccc3)C/C=C/CCC(O)CC(=O)C2=C1O (centres undefined),growth,SK-MEL-2 melanoma,-89.8% (active)
same,growth,SN12C renal,-84.9% (active)
same,growth,UO-31 renal,-95.7% (active)
same,growth,ACHN renal,-93.3% (active)
same,growth,CAKI-1 renal,-88% (active)
same,growth,A498 renal,-87.7% (active)
Cc1ccc(NC(=O)CBr)cc1,growth,SK-MEL-2 melanoma,110% (inactive)
same,growth,SN12C renal,95.7% (inactive)
same,growth,UO-31 renal,86.1% (inactive)
same,growth,TK-10 renal; 10 µM unless noted,110% (inactive)
same,growth,ACHN renal,108% (inactive)
same,growth,CAKI-1 renal,104% (inactive)
same,growth,A498 renal,99.3% (inactive)
same,growth,CCRF-CEM leukemia,23.8% (inactive)
CCCCCCCC[N+]12CN3CN(CN(C3)C1)C2,growth,SK-MEL-2 melanoma,120% (inactive)
same,growth,SN12C renal,96.8% (inactive)
same,growth,TK-10 renal; 10 µM unless noted,99.8% (inactive)
same,growth,ACHN renal,99.5% (inactive)
same,growth,CAKI-1 renal,92.5% (inactive)
same,growth,A498 renal,95.2% (inactive)
same,growth,HL-60(TB) leukemia,137% (inactive)
same,growth,CCRF-CEM leukemia,97.1% (inactive)
[Cl][Sn]([c]1ccccc1)([c]1ccccc1)[c]1ccccc1,growth,SK-MEL-2 melanoma,-62.9% (active)
same,growth,SN12C renal,-28.9% (active)
same,growth,TK-10 renal; 10 µM unless noted,-92.7% (active)
same,growth,ACHN renal,-89.2% (active)
same,growth,CAKI-1 renal,-87.8% (active)
same,growth,A498 renal,-91% (active)
same,growth,HL-60(TB) leukemia,-25.3% (active)
same,growth,CCRF-CEM leukemia,-46% (active)
COc1ccc(/C=C(\C)[N+](=O)[O-])cc1OC,growth,SK-MEL-2 melanoma,21.4% (inactive)
same,growth,SN12C renal,39.9% (inactive)
same,growth,UO-31 renal,-83% (active)
same,growth,ACHN renal,-59.9% (active)
same,growth,CAKI-1 renal,-84.4% (active)
same,growth,A498 renal,111% (inactive)
same,growth,CCRF-CEM leukemia,-16.4% (active)
Cc1cc(C)c(C[N+](C)(C)C)c(C)c1C,growth,SK-MEL-2 melanoma,-19.5% (active)
same,growth,SN12C renal,0.359% (active)
same,growth,UO-31 renal,4.54% (active)
same,growth,ACHN renal,6.7% (active)
same,growth,CAKI-1 renal,5.45% (active)
same,growth,CCRF-CEM leukemia,-2.18% (active)
O=C(CCl)Nc1ccc(Cl)cc1,growth,EKVX NSCLC,101% (inactive)
same,growth,SN12C renal,35.8% (inactive)
same,growth,ACHN renal,62.4% (inactive)
same,growth,CAKI-1 renal,-7.72% (active)
same,growth,A498 renal,113% (inactive)
same,growth,CCRF-CEM leukemia,26.3% (inactive)
